Out of some 5,500 compounds screened, about 2,000 (36%) were called active. Another 18% or so got no clear call; they are omitted. Rule as the data show it: active = normalized growth mostly below about 0.91 (no sharp cut-off); inconclusive = no clear call, values can overlap the other calls; inactive = mostly above about 0.92. Some of the results follow.
Test: chemical genetic growth profiling, strain panel (AID 1159580);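 also: tested at 20 µM; growth read once vehicle control cultures reached saturation at 30 °C; 1 = growth at the plate median or of vehicle wells; lower values mean less growth of the strain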
Conditions: S. cerevisiae deletion strains, growth OD

Measured: normalized growth

CC(C)CCCC(C)C1CCC2C3CCC4CC(=O)CCC4(C)C3CCC12C (stereo not drawn)
inactive: locus YAL013W, strain DEP1, stronger effect = lower value 1.01 | locus YBR021W, strain FUR4, stronger effect = lower value 1.02 | locus YBR229C, strain ROT2, stronger effect = lower value 1 | locus YCL029C, strain bik1, stronger effect = lower value 1.02 | locus YDL035C, strain GPR1, stronger effect = lower value 1.06 | locus YDL074C, strain BRE1, stronger effect = lower value 1.07 | locus YDL101C, strain DUN1, stronger effect = lower value 1.02 | locus YDL134C, strain PPH21, stronger effect = lower value 1.03 | locus YDL185W, strain tfp1, stronger effect = lower value 1.01 | locus YDL192W, strain arf1, stronger effect = lower value 1.05 | locus YDR101C, strain arx1, stronger effect = lower value 1.02 | locus YDR150W, strain NUM1, stronger effect = lower value 1 | locus YDR162C, strain NBP2, stronger effect = lower value 1.05 | locus YDR318W, strain mcm21, stronger effect = lower value 1.01 | locus YDR388W, stronger effect = lower value 1.02 | locus YDR502C, strain sam2, stronger effect = lower value 1.01 | locus YEL061C, strain CIN8, stronger effect = lower value 1.02 | locus YER110C, stronger effect = lower value 1.02 | locus YER155C, strain BEM2, stronger effect = lower value 1 | locus YER167W, strain BCK2, stronger effect = lower value 1 | locus YGL078C, strain dbp3, stronger effect = lower value 1.02 | locus YGL086W, strain mad1, stronger effect = lower value 1.02 | locus YGL248W, strain PDE1, stronger effect = lower value 1.04 | locus YGR078C, strain PAC10, stronger effect = lower value 1.03 | locus YGR135W, strain pre9, stronger effect = lower value 1.03 | locus YGR252W, strain gcn5, stronger effect = lower value 1 | locus YHR030C, strain SLT2, stronger effect = lower value 1.02 | locus YHR079C, strain IRE1 (second series), stronger effect = lower value 1 | locus YHR094C, strain hxt1, stronger effect = lower value 1.04 | locus YHR129C, strain ARP1, stronger effect = lower value 1.02 | locus YHR200W, strain rpn10, stronger effect = lower value 1.01 | locus YIL066C, strain RNR3, stronger effect = lower value 1.05 | locus YIL073C, strain SPO22, stronger effect = lower value 1.11 | locus YIL125W, strain kgd1, stronger effect = lower value 1.01 | locus YIR030C, strain dcg1, stronger effect = lower value 1.02 | locus YJL095W, strain BCK1, stronger effect = lower value 1.06 | locus YJL134W, strain LCB3, stronger effect = lower value 1.01 | locus YJL168C, strain set2, stronger effect = lower value 1.01 | locus YJL187C, strain SWE1 (second series), stronger effect = lower value 1.03 | locus YJR043C, strain POL32, stronger effect = lower value 1.02 | locus YJR075W, strain HOC1, stronger effect = lower value 1.03 | locus YKL009W, strain mrt4, stronger effect = lower value 1.06 | locus YKL068W, stronger effect = lower value 1.01 | locus YKL085W, strain MDH1 (second series), stronger effect = lower value 1.02 | locus YKL085W, strain MDH1, stronger effect = lower value 1.02 | locus YKL190W, strain CNB1, stronger effect = lower value 1 | locus YKR001C, strain vps1, stronger effect = lower value 1.09 | locus YLR039C, strain RIC1, stronger effect = lower value 1.08 | locus YLR058C, strain SHM2, stronger effect = lower value 1.03 | locus YLR102C, strain apc9, stronger effect = lower value 1.02 | locus YLR262C, strain YPT6, stronger effect = lower value 1.09 | locus YLR268W, strain sec22, stronger effect = lower value 1.06 | locus YLR330W, strain CHS5, stronger effect = lower value 1.02 | locus YLR342W, strain FKS1 (second series), stronger effect = lower value 1.06 | locus YLR371W, strain rom2, stronger effect = lower value 1.01 | locus YLR418C, strain cdc73, stronger effect = lower value 1.05 | locus YML016C, strain PPZ1, stronger effect = lower value 1.02 | locus YML032C, strain rad52, stronger effect = lower value 1.02 | locus YML124C, strain tub3, stronger effect = lower value 1.01 | locus YMR078C, strain ctf18, stronger effect = lower value 1.01 | locus YMR223W, strain ubp8, stronger effect = lower value 1.04 | locus YMR263W, strain SAP30, stronger effect = lower value 1.02 | locus YMR307W, strain GAS1, stronger effect = lower value 1.19 | locus YNL067W, strain RPL9B, stronger effect = lower value 1.02 | locus YNL128W, strain TEP1, stronger effect = lower value 1.06 | locus YNL153C, strain GIM3, stronger effect = lower value 1.03 | locus YNL233W, strain BNI4, stronger effect = lower value 1 | locus YNL250W, strain rad50, stronger effect = lower value 1.02 | locus YNL271C, strain bni1, stronger effect = lower value 1.01 | locus YNL298W, strain CLA4, stronger effect = lower value 1.01 | locus YNL307C, strain MCK1, stronger effect = lower value 1.01 | locus YNL322C, strain KRE1, stronger effect = lower value 1.01 | locus YNR052C, strain pop2, stronger effect = lower value 1.01 | locus YOL012C, strain htz1 1.43 | locus YOL147C, strain pex11, stronger effect = lower value 1.01 | locus YOR061W, strain CKA2, stronger effect = lower value 1.04 | locus YOR069W, strain VPS5, stronger effect = lower value 1.01 | locus YOR136W, strain idh2, stronger effect = lower value 1.02 | locus YOR144C, strain elg1, stronger effect = lower value 1.01 | locus YOR184W, strain ser1, stronger effect = lower value 1.07 | locus YOR316C, strain cot1, stronger effect = lower value 1.02 | locus YPL055C, strain LGE1, stronger effect = lower value 1.03 | locus YPL241C, strain CIN2, stronger effect = lower value 1.01 | locus YPR119W, strain clb2, stronger effect = lower value 1.01 | locus YPR141C, strain kar3, stronger effect = lower value 1.02 | locus YPR163C, strain tif3, stronger effect = lower value 1.03 | locus YPR167C, strain met16, stronger effect = lower value 1.02 | strain wtn01, stronger effect = lower value 1.04

Source: PubChem BioAssay AID1159580 (chemical genetic matrix, 2015)
